Assay results as given in PubChem BioAssay (NCATS).
Records with an inconclusive call do not appear. Values without a mark were called inactive. The call rests on the fitted dose curve; in most records, active means well fitted inhibition curve with a large enough effect; inconclusive means small, poorly fitted or top-dose-only effect; inactive means no such curve, though single readings can be large or run the other way. Numbered stars: 1 amine (or outer) side, 2 acyl side, 3 side chain; on linkers, the order of the positions; unused ones are H or OH. Bridge positions count the residues as written; N and C are the ends. Peptide text beside a SMILES is read from it. X4 = O=C(CCC[*:2])[*:1]

The compounds below were run against Retinaldehyde dehydrogenase 3 (Homo sapiens) (UniProt P47895) (assay: qHTS for Inhibitors of the Aldehyde Dehydrogenase Family (ALDH1A3) Primary screen (AID 2061315;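 further: plate controls were DMSO vehicle for no effect and reference inhibitor for full effect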)). Settings: ALDH inhibition qHTS; series mostly up to 56 µM; activity change, negative = inhibition: at the top concentration.
`N#CC1C(=O)N=C(c2cc(Cl)ccc2O)C=C1c1cc(OCc2ccccc2)cc(OCc2ccccc2)c1` (stereo not given) was tested, and the “activity change, negative = inhibition” value was 6.75%. In the case of `C/C=C(\C)C(=O)OC[C@H]1O[C@@H](O[C@H]2[C@@H](O[C@H]3O[C@H](CO)[C@@H](O)[C@H](O)[C@H]3O[C@@H]3O[C@H](CO)[C@@H](O)[C@H](O)[C@H]3O)O[C@H](COC(=O)/C(C)=C/C)[C@@H](O)[C@@H]2O)[C@H](O)[C@@H](O)[C@@H]1O`, the “activity change, negative = inhibition” value is reported as -1.87% [at 16.9 µM]. `CC(C)CC(=O)NCCn1cc(C(=O)O)c(=O)cc1C(O)c1ccccc1` (stereo not given) was tested, and the “activity change, negative = inhibition” value was 13%. With `O=C1NC2CCc3nc4ccccc4c(=O)n3C2=Nc2ccccc21` (stereo not given) the “activity change, negative = inhibition” value was 5.38%. In the case of `C[C@@H]1CC[C@]2(C(=O)O)CC[C@]3(C)C(=CCC4[C@@]5(C)C[C@@H](O)[C@@H](O)C(C)(C)C5CC[C@]43C)C2[C@]1(C)O` (stereo not given in full), the “activity change, negative = inhibition” value is reported as 11% [at 28 µM]. `CCNC(=O)Nc1ccc(-c2nc3c(c(N4CCOC[C@@H]4C)n2)CCN(c2ncccn2)C3)cc1` was tested, and the “activity change, negative = inhibition” value was 17.1%. With `COc1cc(/C=C/C(=O)OC2CC(OC(C)=O)C(OC(C)=O)C3C2CCC2C(=O)OC(c4ccoc4)CC23C)ccc1O[C@@H]1O[C@H](CO)[C@@H](O)[C@H](O)[C@H]1O` (stereo not given in full) the “activity change, negative = inhibition” value was 12% [at 16.9 µM]. With `CC1=CCC2C(C)(C)CCCC2(C)C1CC12OC1C(O)C(CO)=CC2O` (stereo not given) the “activity change, negative = inhibition” value was 16.4%. For `CC(=O)OC[C@]12[C@@H](OC(=O)c3ccoc3)C[C@@H]3[C@@H](OC(C)=O)[C@]1(OC3(C)C)[C@@](C)(O)C[C@H](OC(=O)c1ccoc1)[C@@H]2OC(=O)c1ccoc1`, the “activity change, negative = inhibition” value was 8.92% [at 16.9 µM]. In the case of `COc1ccc(C2(N(C)C(=O)c3ccc(NC(=O)c4ccco4)cc3)CCOCC2)cc1`, the “activity change, negative = inhibition” value is reported as -12.2%. Compound `CCC/C=C/C(=O)O[C@H]1CC(C)(C)CC2[C@@]13[C@H](O)C[C@]1(C)[C@@]2(CCC2[C@@]4(C)CC[C@H](O[C@@H]5O[C@H](C(=O)O)[C@@H](O)[C@H](O[C@@H]6O[C@H](CO)[C@H](O)[C@H](O)[C@H]6O[C@@H]6O[C@@H](C)[C@H](O)[C@@H](O)[C@H]6O[C@@H]6OC[C@](O)(CO)[C@H]6O)[C@H]5O[C@@H]5O[C@H](CO)[C@H](O)[C@H](O)[C@H]5O)C(C)(C)C4CC[C@]21C)O[C@H]3O` (stereo not given in full) has an activity change, negative = inhibition of 11% [at 11.2 µM]. With `C/C(=C\CCC1(C)C2CC3C(C2)C31C)C(=O)O` (stereo not given) the “activity change, negative = inhibition” value was 13.3%. With `CC(C)(C)NS(=O)(=O)c1cncc(-c2cc(F)c3nc(N)nn3c2)c1` the “activity change, negative = inhibition” value was -9.87%. For `NCCOCCOCCNC(=O)Cc1ccc(Nc2nc(NCc3ccc(F)cc3)nc(NCC3CCCCC3)n2)cc1`, the “activity change, negative = inhibition” value was 26.6%. With `CC[C@H](C)[C@@H]1NC(=O)[C@H](Cc2ccc(OC)cc2)NC(=O)CCCSC[C@@H](C(=O)N2CCC[C@H]2C(=O)N[C@@H](CC(C)C)C(=O)NCC(N)=O)NC(=O)[C@H](CC(N)=O)NC(=O)[C@H](CCC(N)=O)NC1=O` (Y(Me)IQNCPLG-NH2; linker N-5 via X4) the “activity change, negative = inhibition” value was 5.32%. For `C=C1C(O)C[C@@H]2C(C(=O)O)=CO[C@@H](O[C@@H]3O[C@H](CO)[C@@H](O)[C@H](O)[C@H]3OC(=O)c3ccc(O)cc3)[C@H]12` (stereo not given in full), the “activity change, negative = inhibition” value was -1.79% [at 28 µM]. With `O=C(N[C@@H]1CCCc2c1cnn2-c1ccc(F)cc1F)c1ccccn1` the “activity change, negative = inhibition” value was -3.59%. In the case of `COc1ccc(F)cc1-c1cc(NC(=O)[C@@H]2CCCNC2)ncc1Cl`, the “activity change, negative = inhibition” value is reported as 14.4%. For `CC1(C)CC[C@]2(C(=O)O)CC[C@]3(C)C(=CCC4[C@@]5(C)C[C@H](O)[C@H](O[C@@H]6OC[C@H](O)[C@H](O)[C@H]6O)[C@@](C)(CO)C5CC[C@]43C)[C@@H]2C1` (stereo not given in full), the “activity change, negative = inhibition” value was 12.2% [at 16.9 µM]. `CCC(C)(O)C(O)C(=O)OCc1ccc(O[C@@H]2O[C@H](CO)[C@@H](O)[C@H](O)[C@H]2O)c(OC)c1` (stereo not given in full) was tested, and the “activity change, negative = inhibition” value was 3.94% [at 28 µM]. With `CC(C)C(NC(=O)c1ccc2ccccc2n1)C(=O)NC(CC(=O)O)C(=O)COc1c(F)cccc1F` (stereo not given) the “activity change, negative = inhibition” value was 9.92%. For `Cn1c(=O)c(F)c(Nc2ccc(I)cc2F)c2c(=O)n(CC(O)CO)cnc21` (stereo not given), the “activity change, negative = inhibition” value was 5.35%. In the case of `Clc1ccc(CN[C@H]2CCN(c3ncc(Br)cn3)C2)c(Cl)c1`, the “activity change, negative = inhibition” value is reported as -4.16%. For `CCC(C)C(=O)O[C@H]1[C@@H](OC(=O)c2ccoc2)C[C@](C)(O)[C@]23OC(C)(C)[C@H](C[C@H](OC(=O)c4ccoc4)[C@]12COC(C)=O)[C@H]3OC(C)=O` (stereo not given in full), the “activity change, negative = inhibition” value was 2.7% [at 16.9 µM]. With `C/C(=C\CCC(C)(O)c1ccc(C)cc1)C(=O)O` (stereo not given) the “activity change, negative = inhibition” value was -11.9%. `C=C(C)C1CCC2(C(=O)OC3OC(COC4OC(CO)C(O)C(O)C4O)C(OC4OC(C)C(O)C(O)C4O)C(O)C3O)CCC3(C(=O)O)C(CCC4C5(C)CCC(=O)C(C)(C)C5CCC43C)C12` (stereo not given) was tested, and the “activity change, negative = inhibition” value was 1.62% [at 16.9 µM]. For `CC1(C)CC2C(O)C3=C(CC(C)(O)C2C1)C(=O)OC3` (stereo not given), the “activity change, negative = inhibition” value was -4.92%. `C=C1C(OC(C)=O)[C@@]23CCC4[C@](C)(C(=O)O)CCC[C@@]4(C)[C@]2(O)CC[C@H]1C3` (stereo not given in full) was tested, and the “activity change, negative = inhibition” value was 9.44%. With `O=C(OC[C@H]1O[C@H](O[C@]2(CO)O[C@H](CO)[C@@H](O)[C@@H]2O)[C@H](O)[C@@H](O)[C@@H]1O)c1ccc(O)cc1` the “activity change, negative = inhibition” value was 1.17% [at 28 µM]. In the case of `CC1=CC(=O)CC(C)(C)[C@H]1/C=C/C(CO)O[C@@H]1O[C@H](CO)[C@@H](O)[C@H](O)[C@H]1O` (stereo not given in full), the “activity change, negative = inhibition” value is reported as 11.1%. `CC12CC34CC(O)C5C(CO)(CO)CC(=O)CC5(C)C3CC1C2C4` (stereo not given) was tested, and the “activity change, negative = inhibition” value was 6.99%. For `CCC(C)/C=C(C)/C=C/C1=CC2=C(Cl)C(=O)C(C)(O)C(=O)C2(O)C(OC)O1` (stereo not given), the “activity change, negative = inhibition” value was -1.8% [at 28 µM]. With `CC1CC(=O)C2=C(O1)OC1(C)CCC3C(C)(C)C=CC(=O)C3(C)C1C2` (stereo not given) the “activity change, negative = inhibition” value was -27.9%. Compound `CC1(C)CC2C3=CCC4C5(C)CCC(OC6OC(CO)C(O)C(OC7OC(CO)C(O)C(OC8OC(CO)C(O)C(OC9OC(COC%10OC(CO)C(O)C(O)C%10O)C(O)C(O)C9O)C8O)C7O)C6O)C(C)(C)C5CCC4(C)C3(C)CCC2(C(=O)O)CC1O` (stereo not given) has an activity change, negative = inhibition of 1.03% [at 11.2 µM]. For `COc1cc(/C=C/C(=O)OC[C@H]2O[C@@](CO)(O[C@H]3O[C@H](CO)[C@@H](O)[C@H](O)[C@H]3O)[C@@H](OC(=O)/C=C/c3ccc(O)c(OC)c3)[C@@H]2O)ccc1O`, the “activity change, negative = inhibition” value was -16.3% [at 16.9 µM]. For `C=C[C@](C)(O)CC[C@H]1C(C)=CC(=O)[C@H]2C(C)(C)CCC[C@]12C`, the “activity change, negative = inhibition” value was 1.66%. `CC(O)/C=C/C1(O)C(C)C(O[C@@H]2O[C@H](CO)[C@@H](O)[C@H](O)[C@H]2O)C(O)CC1(C)C` (stereo not given in full) was tested, and the “activity change, negative = inhibition” value was 13.6% [at 28 µM]. With `Nc1c(Br)cc(Br)cc1CNC1CCC(O)CC1` (stereo not given) the “activity change, negative = inhibition” value was -11.9%. With `O=C(CCC1CCN(Cc2ccccc2)CC1)c1ccc2c(c1)NCCCC2` the “activity change, negative = inhibition” value was -3.34%. With `CC1(C)CC[C@]2(C(=O)O[C@@H]3O[C@H](CO)[C@@H](O)[C@H](O)[C@H]3O)CC[C@]3(C)C(=CCC4[C@@]5(C)C[C@@H](O)[C@H](O)[C@](C)(C=O)C5CC[C@]43C)[C@@H]2[C@@H]1O` (stereo not given in full) the “activity change, negative = inhibition” value was -0.267% [at 16.9 µM].
